Test results reported in PubChem BioAssay (NCI).
About 79,000 compounds went through this panel and 15% of them were active in at least one assay; those are over-represented in the sample as a whole. Calls of active or inactive are those of the source. No stated cut-off is given here; in the data, active means growth inhibition above about 70%; inactive means the rest.

Assays:
[1] = NCI Yeast Anticancer Drug Screen. Data for the rad52 strain (AID 147);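 further: 0% = growth of vehicle-treated control cultures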; conditions: S. cerevisiae rad52 mutant growth inhibition, hits give high values
Outline: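 Genetically altered yeast (DNA damage repair defect) treated with compound; inhibition calculated relative to vehicle.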

[2] = NCI Yeast Anticancer Drug Screen. Data for the wt1 strain (AID 149);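 further: 0% = growth of vehicle-treated wt1 cultures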; conditions: S. cerevisiae wt1 strain (SPY 50644) growth inhibition, hits give high values
Outline: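 The wt1 strain was treated with compounds, and growth was compared with vehicle-treated cultures to give inhibition.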

[3] = NCI Yeast Anticancer Drug Screen. Data for the rad50EPP+ strain (AID 151);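 further: 0% = growth of vehicle-treated control cultures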; conditions: S. cerevisiae rad50 mutant strain, hits give high values
Outline: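 Strain rad50EPP+; compound exposure; % growth inhibition vs vehicle.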

[4] = NCI Yeast Anticancer Drug Screen. Data for the mgt1 strain (AID 153); conditions: S. cerevisiae mgt1 mutant growth inhibition, hits give high values
Outline: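 Read-out: yeast growth inhibition vs vehicle control. Strain mgt1, drawn from a panel altered in DNA damage repair or cell cycle control.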

[5] = NCI Yeast Anticancer Drug Screen. Data for the rad50 strain (AID 155);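 further: 0% = growth of vehicle-only cultures of the same strain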; conditions: S. cerevisiae rad50 strain growth inhibition, hits give high values
Outline: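 Cells are treated with compound, grown, and their growth is then scored against vehicle-only cultures of the same repair-deficient yeast strain.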

[6] = NCI Yeast Anticancer Drug Screen. Data for the mec2-1 strain (AID 157); conditions: S. cerevisiae mec2-1 strain, hits give high values
Outline: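 Cells of the genetically defined mec2-1 yeast strain are incubated with test compound. Inhibition of growth is calculated against vehicle-treated controls.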

[7] = NCI Yeast Anticancer Drug Screen. Data for the rad14 strain (AID 159);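 further: 0% = growth of vehicle-treated control cultures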; conditions: S. cerevisiae rad14 strain growth inhibition, hits give high values
Outline: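 Readout: yeast growth inhibition, referenced to vehicle-only cultures. Strain bears a defined alteration in DNA damage repair.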

[8] = NCI Yeast Anticancer Drug Screen. Data for the sgs1 mgt1 strain (AID 161);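 further: 0% = growth of cultures given vehicle only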; conditions: S. cerevisiae sgs1 mgt1 strain, hits give high values
Outline: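 Inhibition of yeast growth, normalised to vehicle-treated controls, is reported for a strain bearing genetic alterations in DNA damage repair.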

[9] = NCI Yeast Anticancer Drug Screen. Data for the CLN2oe strain (AID 163);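 further: 0% = growth of vehicle-only control cultures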; conditions: S. cerevisiae CLN2oe strain, hits give high values
Outline: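 Strain altered in cell-cycle control, incubated with compound; growth compared to solvent-treated controls.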

[10] = NCI Yeast Anticancer Drug Screen. Data for the cln2 rad14 strain (AID 165);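 further: 0% = growth equal to vehicle treated cultures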; conditions: S. cerevisiae cln2 rad14 strain, hits give high values
Outline: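 The screen exposed genetically defined yeast (cln2 rad14) to test compounds and scored growth inhibition relative to vehicle-treated controls.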

[11] = NCI Yeast Anticancer Drug Screen. Data for the wt2 strain (AID 169);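 further: 0% = growth of vehicle-treated yeast cultures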; conditions: S. cerevisiae wt2 strain growth inhibition, hits give high values
Outline: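 Steps: yeast strain treated with compound; growth recorded; inhibition calculated relative to cultures given vehicle alone.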

[12] = NCI Yeast Anticancer Drug Screen. Data for the mlh1 strain (AID 171);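 further: 0% = growth of vehicle-treated control cultures of the same strain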; conditions: S. cerevisiae mlh1 strain growth inhibition, hits give high values
Outline: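 Yeast screen: mutant strain plus compound, growth scored against vehicle control wells.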

[13] = NCI Yeast Anticancer Drug Screen. Data for the sgs1 strain (AID 173);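 further: 0% = growth of vehicle-only control cultures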; conditions: S. cerevisiae sgs1 mutant, hits give high values
Outline: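 Inhibition of yeast growth served as the measure. The mutant strain was treated with each compound, and growth was normalised to cultures receiving vehicle alone.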

[14] = NCI Yeast Anticancer Drug Screen. Data for the mlh1 rad18 strain (AID 175); conditions: S. cerevisiae mlh1 rad18 strain growth inhibition, hits give high values
Outline: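 Compound-treated yeast growth, normalised to vehicle controls. Strain bears defined DNA repair mutations.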

[15] = NCI Yeast Anticancer Drug Screen. Data for the rad18 strain (AID 177); conditions: S. cerevisiae rad18 mutant growth inhibition, hits give high values
Outline: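 Inhibition values reflect reduced yeast growth compared with vehicle-treated controls, using a strain engineered with a DNA damage repair defect.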

[16] = NCI Yeast Anticancer Drug Screen. Data for the bub3 strain (AID 167); conditions: S. cerevisiae bub3 mutant strain, hits give high values
Outline: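 Part of a panel of yeast mutants defective in DNA damage repair or cell cycle regulation. Each strain is grown with compound, and inhibition is calculated relative to solvent-treated cultures.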

[17] = at 5.0 µM (retest, dose inferred, filed as 0.5)
[18] = at 50.0 µM (retest, dose inferred, filed as 5.0)

Measured: growth inhibition

CN(CCc1ccc(Br)cc1)CCN1CCCCC1
active: [1]; at 33.0 µM 81% | [1]; at 100.0 µM 98% | [2]; at 100.0 µM 97% | [4]; at 11.0 µM 70% | [4]; at 33.0 µM 94% | [4]; at 100.0 µM 99% | [5]; at 33.0 µM 91% | [5]; [18] 74% | [5]; at 50.0 µM 78.3% | [5]; at 100.0 µM 98% | [6]; at 33.0 µM 74% | [6]; [18] 73% | [6]; at 50.0 µM 86.7% | [6]; at 100.0 µM 99% | [7]; at 33.0 µM 97% | [7]; at 100.0 µM 98% | [8]; [18] 86% | [8]; at 50.0 µM 92.5% | [9]; at 33.0 µM 78% | [9]; at 100.0 µM 98% | [10]; [18] 88% | [10]; at 50.0 µM 83.2% | [11]; at 33.0 µM 93% | [11]; at 100.0 µM 99% | [12]; at 33.0 µM 82% | [12]; at 100.0 µM 99% | [13]; at 33.0 µM 96% | [13]; at 100.0 µM 99% | [14]; [18] 86% | [14]; at 50.0 µM 92.5% | [15]; at 33.0 µM 94% | [15]; at 100.0 µM 98%
inactive: [1]; at 1.2 µM 19% | [1]; at 3.7 µM 26% | [1]; at 11.0 µM 51% | [2]; at 1.2 µM 8% | [2]; at 3.7 µM 16% | [2]; at 11.0 µM 20% | [2]; at 33.0 µM 60% | [3]; at 1.2 µM -1% | [3]; at 3.7 µM 0% | [3]; at 11.0 µM -1% | [3]; at 33.0 µM 0% | [3]; at 100.0 µM 6% | [4]; at 1.2 µM 7% | [4]; at 3.7 µM 20% | [5]; at 1.2 µM 15% | [5]; at 3.7 µM 18% | [5]; [17] 9% | [5]; at 11.0 µM 38% | [6]; at 1.2 µM 17% | [6]; at 3.7 µM 24% | [6]; [17] 13% | [6]; at 11.0 µM 35% | [7]; at 1.2 µM 31% | [7]; at 3.7 µM 49% | [7]; at 11.0 µM 68% | [8]; [17] 30% | [9]; at 1.2 µM 15% | [9]; at 3.7 µM 26% | [9]; at 11.0 µM 46% | [10]; [17] 55% | [11]; at 1.2 µM 8% | [11]; at 3.7 µM 23% | [11]; at 11.0 µM 47% | [12]; at 1.2 µM 11% | [12]; at 3.7 µM 22% | [12]; at 11.0 µM 41% | [13]; at 1.2 µM 16% | [13]; at 3.7 µM 41% | [13]; at 11.0 µM 65% | [14]; [17] 6% | [15]; at 1.2 µM 27% | [15]; at 3.7 µM 53% | [15]; at 11.0 µM 54%

C[CH2][Sn]([CH2]C)([O]S(C)(=O)=O)[O]S(C)(=O)=O
active: [5]; at 50.0 µM 76.2% | [6]; at 50.0 µM 85.3% | [14]; [18] 80%
inactive: [1]; at 1.2 µM -24% | [1]; at 3.7 µM -17% | [1]; at 11.0 µM -24% | [1]; at 33.0 µM -10% | [1]; at 100.0 µM 11% | [2]; at 1.2 µM -27% | [2]; at 3.7 µM -9% | [2]; at 11.0 µM -15% | [2]; at 33.0 µM -12% | [2]; at 100.0 µM -2% | [3]; at 1.2 µM -28% | [3]; at 3.7 µM -30% | [3]; at 11.0 µM -25% | [3]; at 33.0 µM -14% | [3]; at 100.0 µM -19% | [4]; at 1.2 µM 0% | [4]; at 3.7 µM 0% | [4]; at 11.0 µM -11% | [4]; at 33.0 µM -7% | [4]; at 100.0 µM 37% | [5]; at 1.2 µM -21% | [5]; at 3.7 µM -6% | [5]; [17] 18% | [5]; at 11.0 µM -15% | [5]; at 33.0 µM -20% | [5]; [18] 57% | [5]; at 100.0 µM 6% | [6]; at 1.2 µM -15% | [6]; at 3.7 µM -4% | [6]; [17] 13% | [6]; at 11.0 µM -9% | [6]; at 33.0 µM -4% | [6]; [18] 58% | [6]; at 100.0 µM 16% | [7]; at 1.2 µM -21% | [7]; at 3.7 µM -18% | [7]; at 11.0 µM -17% | [7]; at 33.0 µM -10% | [7]; at 100.0 µM -9% | [8]; [17] 14% | [8]; [18] 58% | [8]; at 50.0 µM 50% | [9]; at 1.2 µM -78% | [9]; at 3.7 µM -94% | [9]; at 11.0 µM -65% | [9]; at 33.0 µM -103% | [9]; at 100.0 µM -62% | [10]; [17] 6% | [10]; [18] 18% | [10]; at 50.0 µM 46.2% | [16]; at 1.2 µM -28% | [16]; at 3.7 µM -25% | [16]; [17] 36% | [16]; at 11.0 µM -17% | [16]; at 33.0 µM -27% | [16]; [18] 50% | [16]; at 50.0 µM 45.5% | [16]; at 100.0 µM 24% | [12]; at 1.2 µM -51% | [12]; at 3.7 µM -29% | [12]; at 11.0 µM -33% | [12]; at 33.0 µM -37% | [12]; at 100.0 µM 0% | [13]; at 1.2 µM -27% | [13]; at 3.7 µM -16% | [13]; at 11.0 µM -22% | [13]; at 33.0 µM -7% | [13]; at 100.0 µM 15% | [14]; [17] 33% | [14]; at 50.0 µM 56.6% | [15]; at 1.2 µM -28% | [15]; at 3.7 µM -19% | [15]; at 11.0 µM -13% | [15]; at 33.0 µM -15% | [15]; at 100.0 µM 25%
